Many of the other results were omitted from the sample, so hits are more common in it than they were. The hit rate among all sequences tested is not known here.
tested on: T1, Caupolican (Caup) homeodomain DNA-binding domain; experiment: PBM E-score (8-mer, recovered from the published 9-mer minima) (E-score (dimensionless, -0.5 to 0.5)); Drosophila protein; higher = stronger relative binding preference, active = 0.31 or more
T1 sequence: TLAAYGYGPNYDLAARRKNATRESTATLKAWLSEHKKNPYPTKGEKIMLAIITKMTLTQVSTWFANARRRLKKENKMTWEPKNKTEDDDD
Procedure, shortened: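 An enrichment score, with higher meaning stronger, expresses relative binding preference for each short DNA word. The protein used was Caup's homeodomain DNA-binding domain (residues 214-303), produced by in vitro transcription and translation and tested at 100 nM on custom-designed protein binding microarrays. The 8-mer values were recovered from published 9-mer scores, each equal to the lower of its two constituent 8-mer scores.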

PBM E-score, inactive:
AACATTTA 0.275
ATCACATA 0.239
GCTCCTCA -0.234
GAACATTA 0.219
CGCGTACC -0.0687
CTGACAGC -0.0248
TCTTACAA 0.246
ACTACCAA 0.167
AGCCCTTC -0.22
GTGACCGA -0.0686
ACCTGTAG 0.0685
AAGCCTGC -0.156
CTATTCCA 0.057
CAAAGTTC -0.0431
AACACTAA 0.166
AGGAACAG 0.0859
TACAGAGA 0.12
TAACACCA 0.247
ACACCACC 0.0972
CGGTGTCA 0.193
CAATGCTG -0.0134
ACAGTTTC 0.0345
CCGCTTTA -0.0283
GACCTCAA 0.0301
CCCGTGTA 0.25
TTTACAAA 0.245
CTGTACGA 0.203
CGAAGTCC -0.149
ATCTACAC 0.227
GCATGAAC 0.104
ACATAAAA 0.221
CCCATCCG -0.202
CGGTGTTC 0.157
AATACAAA 0.284
GAATCCCC -0.127
TATGTAGA 0.226
ACTGACCC -0.14
CAATACAA 0.261
CAACAAGC 0.202
AATACATC 0.294
AAATTACG 0.0367
ATAGATAT 0.169
ATGTGTAG 0.193
AATACACC 0.292
CACGAAAG 0.0338
GGCTATAC -0.0714
ACGTCGAG -0.0187
CTCTCCTC -0.078
TAGTTTAA 0.218
AGCCAGGG -0.276
CGGTTGTA 0.209
AAGTACGA 0.113
CACATGGG -0.0556
AACACAAG 0.228
CTGGGTTC -0.0931
GCACAACA 0.211
AACATACG 0.28
CTCTGGAA -0.12
AATGTAAC 0.295
GACTTGGA -0.0172
ATGAGTTC 0.0362
CGTGAACC -0.0185
CTCGTACC 0.0909
GAAGACTC -0.0665
CCAAACGG -0.223
CTAGAAAA 0.0157
GCTAACAA 0.192
CGGTTACA 0.183
AGTCAGAC -0.0283
GTAACAAA 0.217
AGTGTAGA 0.162
CCCCTTCG -0.25
CGTGTAGC 0.276
CAAGAGAG -0.0747
GATGGCGA -0.0291
CAATTAGA 0.0523
CGAACACG 0.258
AGGTGTAA 0.2
AAGCTGTG 0.00524
AGTGACGC -0.155
ATTCAGTC 0.00318
GTTTGTAA 0.198
AAAGATTT -0.00222
GGATCCCA -0.0305
AGTGTAAG 0.215
AGAACATC 0.235
AAACTACC 0.168
GGGACATA 0.113
ATTGTCAA 0.183
AAAACCGG -0.0173
AAGAGACA 0.124
AAAGTCGT 0.0643
AGCTTGTC 0.261
AAAGGATA 0.105
CGCGGGTC -0.163
GCCATGGC -0.246
CCATGAAC 0.0647
GATCAGGC -0.0491
GAGTGTAA 0.11
AACCTTAA -0.0003
AGTTACAA 0.295
GTTACAAA 0.285
GGCTAGGA -0.114
CACATATA 0.251
CGCAGAAC -0.0278
ACGTGTGA 0.155
AACATGCC 0.302
ATATCTAC 0.166
CCACATGA 0.124
AGGAGGAG -0.188
GAGTACAA 0.262
ATAGGCCC -0.176
TGCGATAA 0.101
AATTACGT 0.122
AGGCCCCC -0.398
AGACACAT 0.213

PBM E-score, active:
TACAAACA ≥ 0.368
AACATTGT ≥ 0.347
GCTTGTTA 0.315
AACATGAC 0.42
CATGTTCC 0.409
GAACATAC 0.331
AACATGCG 0.356
AAACATGT 0.443
ACGACATG ≥ 0.416
TAATGTAA 0.315
ATTACATG 0.447
ACGACAAG ≥ 0.317
ATCATGTC ≥ 0.42
ACATGACA ≥ 0.43
ACATGCTA 0.352
AAACTACA 0.331
AGAACATA 0.318
TGACAACA 0.377
CTAGTACA 0.337
ATGTAATG 0.37
CGTGTCAC 0.334
GGCATGTA 0.378
AACATAAC 0.318
ACATGTAC ≥ 0.48
ATATACAT 0.367
ACACATAT 0.323
GTGACATA 0.312
CTTGTAAA 0.365
CAAACATG 0.391
ACATGACT 0.374

— the supplement of paper PMC3724861
